# Measured values published in the supplement of paper PMC4466140.
# Legend:
# Experiment in all cases: SPOT peptide array binding signal intensity (averaged, normalized) (arbitrary units (background-subtracted, floor 0; scale differs between SH3 domains)); higher = stronger binding of the SH3 domain to the peptide
# AgAbp1 = target: AgAbp1
# Outline: (§1)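 GST-SH3 fusions from four yeast species, purified on glutathione Sepharose, were incubated at 10 μg/ml overnight at 4°C on membranes of synthetic 15-mer peptides in which cysteines were replaced with serines. Binding signal is the normalized, background-subtracted spot intensity averaged over replicates, in domain-specific arbitrary units.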
# AgBbc1 = target: AgBbc1
# Outline: as §1
# AgBem1-D1 = target: AgBem1-D1
# Outline: as §1
# AgBzz1-D1 = target: AgBzz1-D1
# Outline: as §1
# AgBzz1-D2 = target: AgBzz1-D2
# Outline: as §1
# AgCyk3 = target: AgCyk3
# Outline: as §1
# AgFus1 = target: AgFus1
# Outline: as §1
# AgHof1 = target: AgHof1
# Outline: as §1
# AgHse1 = target: AgHse1
# Outline: as §1
# AgLsb1 = target: AgLsb1
# Outline: as §1
# AgLsb4 = target: AgLsb4
# Outline: as §1
# AgMyo5 = target: AgMyo5
# Outline: as §1
# AgNbp2 = target: AgNbp2
# Outline: as §1
# AgRvs167 = target: AgRvs167
# Outline: as §1
# AgSho1 = target: AgSho1
# Outline: as §1
# AgSla1-D1-D2 = target: AgSla1-D1-D2
# Outline: as §1
# AgSla1-D3 = target: AgSla1-D3
# Outline: as §1
# CaAbp1-D1 = target: CaAbp1-D1
# Outline: as §1
# CaAbp1-D2 = target: CaAbp1-D2
# Outline: as §1
# CaBbc1 = target: CaBbc1
# Outline: as §1
# CaBem1-D1 = target: CaBem1-D1
# Outline: as §1
# CaBzz1-D1 = target: CaBzz1-D1
# Outline: as §1
# CaBzz1-D2 = target: CaBzz1-D2
# Outline: as §1
# CaCyk3 = target: CaCyk3
# Outline: as §1
# CaFus1 = target: CaFus1
# Outline: as §1
# CaHof1 = target: CaHof1
# Outline: as §1
# CaHse1 = target: CaHse1
# Outline: as §1
# CaLsb1 = target: CaLsb1
# Outline: as §1
# CaLsb4 = target: CaLsb4
# Outline: as §1
# CaMyo5 = target: CaMyo5
# Outline: as §1
# CaNbp2 = target: CaNbp2
# Outline: as §1
# CaRvs167 = target: CaRvs167
# Outline: as §1
# CaRvs167-3 = target: CaRvs167-3
# Outline: as §1
# CaSho1 = target: CaSho1
# Outline: as §1
# CaSla1-D1-D2 = target: CaSla1-D1-D2
# Outline: as §1
# CaSla1-D3 = target: CaSla1-D3
# Outline: as §1
# ScAbp1 = target: ScAbp1
# Outline: as §1
# ScBbc1 = target: ScBbc1
# Outline: as §1
# ScBem1-D1 = target: ScBem1-D1
# Outline: as §1
# ScBzz1-D1 = target: ScBzz1-D1
# Outline: as §1
# ScBzz1-D2 = target: ScBzz1-D2
# Outline: as §1
# ScCyk3 = target: ScCyk3
# Outline: as §1
# ScFus1 = target: ScFus1
# Outline: as §1
# ScHof1 = target: ScHof1
# Outline: as §1
# ScHse1 = target: ScHse1
# Outline: as §1
# ScLsb1 = target: ScLsb1
# Outline: as §1
# ScLsb2 = target: ScLsb2
# Outline: as §1
# ScLsb3 = target: ScLsb3
# Outline: as §1
# ScLsb4 = target: ScLsb4
# Outline: as §1
# ScMyo3 = target: ScMyo3
# Outline: as §1
# ScMyo5 = target: ScMyo5
# Outline: as §1
# ScNbp2 = target: ScNbp2
# Outline: as §1
# ScPex13 = target: ScPex13
# Outline: as §1
# ScRvs167 = target: ScRvs167
# Outline: as §1
# ScSho1 = target: ScSho1
# Outline: as §1
# ScSla1-D1-D2 = target: ScSla1-D1-D2
# Outline: as §1
# ScSla1-D3 = target: ScSla1-D3
# Outline: as §1
# SpAbp1-D1 = target: SpAbp1-D1
# Outline: as §1
# SpBbc1 = target: SpBbc1
# Outline: as §1
# SpBzz1-D1 = target: SpBzz1-D1
# Outline: as §1
# SpBzz1-D2 = target: SpBzz1-D2
# Outline: as §1
# SpCyk3 = target: SpCyk3
# Outline: as §1
# SpHof1 = target: SpHof1
# Outline: as §1
# SpHof1-2 = target: SpHof1-2
# Outline: as §1
# SpHof1-3 = target: SpHof1-3
# Outline: as §1
# SpHse1 = target: SpHse1
# Outline: as §1
# SpLsb1 = target: SpLsb1
# Outline: as §1
# SpLsb4 = target: SpLsb4
# Outline: as §1
# SpMyo1 = target: SpMyo1
# Outline: as §1
# SpNbp2 = target: SpNbp2
# Outline: as §1
# SpPex13 = target: SpPex13
# Outline: as §1
# SpRvs167 = target: SpRvs167
# Outline: as §1
# SpSla1-D1-D2 = target: SpSla1-D1-D2
# Outline: as §1
# SpSla1-D3 = target: SpSla1-D3
# Outline: as §1
binder,measurement,setting,value
APKHAPPPVPNETDN,SPOT peptide array binding signal intensity,AgAbp1,≤ 0
same,SPOT peptide array binding signal intensity,AgBbc1,≤ 0
same,SPOT peptide array binding signal intensity,AgBem1-D1,≤ 0
same,SPOT peptide array binding signal intensity,AgBzz1-D1,72
same,SPOT peptide array binding signal intensity,AgBzz1-D2,≤ 0
same,SPOT peptide array binding signal intensity,AgCyk3,≤ 0
same,SPOT peptide array binding signal intensity,AgFus1,≤ 0
same,SPOT peptide array binding signal intensity,AgHof1,≤ 0
same,SPOT peptide array binding signal intensity,AgHse1,≤ 0
same,SPOT peptide array binding signal intensity,AgLsb1,≤ 0
same,SPOT peptide array binding signal intensity,AgLsb4,≤ 0
same,SPOT peptide array binding signal intensity,AgMyo5,1790
same,SPOT peptide array binding signal intensity,AgNbp2,≤ 0
same,SPOT peptide array binding signal intensity,AgRvs167,≤ 0
same,SPOT peptide array binding signal intensity,AgSho1,≤ 0
same,SPOT peptide array binding signal intensity,AgSla1-D1-D2,≤ 0
same,SPOT peptide array binding signal intensity,AgSla1-D3,2.5
same,SPOT peptide array binding signal intensity,CaAbp1-D1,≤ 0
same,SPOT peptide array binding signal intensity,CaAbp1-D2,≤ 0
same,SPOT peptide array binding signal intensity,CaBbc1,0.25
same,SPOT peptide array binding signal intensity,CaBem1-D1,≤ 0
same,SPOT peptide array binding signal intensity,CaBzz1-D1,992
same,SPOT peptide array binding signal intensity,CaBzz1-D2,115
same,SPOT peptide array binding signal intensity,CaCyk3,≤ 0
same,SPOT peptide array binding signal intensity,CaFus1,≤ 0
same,SPOT peptide array binding signal intensity,CaHof1,≤ 0
same,SPOT peptide array binding signal intensity,CaHse1,1.75
same,SPOT peptide array binding signal intensity,CaLsb1,≤ 0
same,SPOT peptide array binding signal intensity,CaLsb4,≤ 0
same,SPOT peptide array binding signal intensity,CaMyo5,110
FIRKRAPTPPAPSRS,SPOT peptide array binding signal intensity,AgAbp1,948
same,SPOT peptide array binding signal intensity,AgBbc1,334
same,SPOT peptide array binding signal intensity,AgBem1-D1,340
same,SPOT peptide array binding signal intensity,AgBzz1-D1,224
same,SPOT peptide array binding signal intensity,AgBzz1-D2,120
same,SPOT peptide array binding signal intensity,AgCyk3,1
same,SPOT peptide array binding signal intensity,AgFus1,203
same,SPOT peptide array binding signal intensity,AgHof1,65.2
same,SPOT peptide array binding signal intensity,AgHse1,312
same,SPOT peptide array binding signal intensity,AgLsb1,1090
same,SPOT peptide array binding signal intensity,AgLsb4,60
same,SPOT peptide array binding signal intensity,AgMyo5,1.75
same,SPOT peptide array binding signal intensity,AgNbp2,1060
same,SPOT peptide array binding signal intensity,AgRvs167,5.67
same,SPOT peptide array binding signal intensity,AgSho1,14
same,SPOT peptide array binding signal intensity,AgSla1-D1-D2,196
same,SPOT peptide array binding signal intensity,AgSla1-D3,23.2
same,SPOT peptide array binding signal intensity,CaAbp1-D1,2450
same,SPOT peptide array binding signal intensity,CaAbp1-D2,734
same,SPOT peptide array binding signal intensity,CaBbc1,641
same,SPOT peptide array binding signal intensity,CaBem1-D1,813
same,SPOT peptide array binding signal intensity,CaBzz1-D1,1840
same,SPOT peptide array binding signal intensity,CaBzz1-D2,4040
same,SPOT peptide array binding signal intensity,CaCyk3,19.5
same,SPOT peptide array binding signal intensity,CaFus1,334
same,SPOT peptide array binding signal intensity,CaHof1,0.5
same,SPOT peptide array binding signal intensity,CaHse1,10.8
same,SPOT peptide array binding signal intensity,CaLsb1,167
same,SPOT peptide array binding signal intensity,CaLsb4,198
same,SPOT peptide array binding signal intensity,CaMyo5,12.8
same,SPOT peptide array binding signal intensity,CaNbp2,415
same,SPOT peptide array binding signal intensity,CaRvs167,38.7
same,SPOT peptide array binding signal intensity,CaRvs167-3,40.8
same,SPOT peptide array binding signal intensity,CaSho1,158
same,SPOT peptide array binding signal intensity,CaSla1-D1-D2,1780
same,SPOT peptide array binding signal intensity,CaSla1-D3,7.75
same,SPOT peptide array binding signal intensity,ScAbp1,256
same,SPOT peptide array binding signal intensity,ScBbc1,99
same,SPOT peptide array binding signal intensity,ScBem1-D1,27.5
same,SPOT peptide array binding signal intensity,ScBzz1-D1,160
same,SPOT peptide array binding signal intensity,ScBzz1-D2,53
same,SPOT peptide array binding signal intensity,ScCyk3,46
same,SPOT peptide array binding signal intensity,ScFus1,84.5
same,SPOT peptide array binding signal intensity,ScHof1,5.25
same,SPOT peptide array binding signal intensity,ScHse1,922
same,SPOT peptide array binding signal intensity,ScLsb1,224
same,SPOT peptide array binding signal intensity,ScLsb2,313
same,SPOT peptide array binding signal intensity,ScLsb3,432
same,SPOT peptide array binding signal intensity,ScLsb4,26
same,SPOT peptide array binding signal intensity,ScMyo3,22
same,SPOT peptide array binding signal intensity,ScMyo5,20.8
same,SPOT peptide array binding signal intensity,ScNbp2,2260
same,SPOT peptide array binding signal intensity,ScPex13,156
same,SPOT peptide array binding signal intensity,ScRvs167,613
same,SPOT peptide array binding signal intensity,ScSho1,866
same,SPOT peptide array binding signal intensity,ScSla1-D1-D2,2370
same,SPOT peptide array binding signal intensity,ScSla1-D3,29.8
same,SPOT peptide array binding signal intensity,SpAbp1-D1,342
same,SPOT peptide array binding signal intensity,SpBbc1,6.5
same,SPOT peptide array binding signal intensity,SpBzz1-D1,770
same,SPOT peptide array binding signal intensity,SpBzz1-D2,200
same,SPOT peptide array binding signal intensity,SpCyk3,2
same,SPOT peptide array binding signal intensity,SpHof1,116
same,SPOT peptide array binding signal intensity,SpHof1-2,10.5
same,SPOT peptide array binding signal intensity,SpHof1-3,567
same,SPOT peptide array binding signal intensity,SpHse1,377
same,SPOT peptide array binding signal intensity,SpLsb1,556
same,SPOT peptide array binding signal intensity,SpLsb4,1130
same,SPOT peptide array binding signal intensity,SpMyo1,24.5
same,SPOT peptide array binding signal intensity,SpNbp2,75
same,SPOT peptide array binding signal intensity,SpPex13,33
same,SPOT peptide array binding signal intensity,SpRvs167,293
same,SPOT peptide array binding signal intensity,SpSla1-D1-D2,19
same,SPOT peptide array binding signal intensity,SpSla1-D3,4
